According to the supplement of paper PMC10849652:
Of roughly 7,900 targets only a part is listed; those with a hit were picked by preference. About 0.6% of all pairs of compound and target were hits. Unmarked numbers belong to inactive results.

Assays:
Experiment in all cases: log2 fold change, soluble protein after heating vs DMSO (PISA); higher = thermal stabilisation; K562 cells, 10 uM, 30 min; active = over 0.2 and 3.5 SD of the protein, either way, in both replicates (recomputed)
[1] = compound: CS(=O)(=O)c1ccc(-c2cnc(N)c(C(=O)Nc3ccccc3)n2)cc1
Outline: (§1)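 Aliquots of K562 cells (2×10^6 cells/mL) treated with 10 μM compound for 30 min were heated for 3 min over 48°C-58°C. After pooling and extraction in PBS with 0.5% NP-40 at 4°C, soluble protein from a 21,000xg, 90 min spin was quantified by TMTpro 16plex LC-MS/MS with channel sums equalised. Thermal stability is expressed against control samples, from duplicates, as a log2 fold change.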

[2] = compound: C[C@@H](Oc1cc(-c2cnn(C3CCNCC3)c2)cnc1N)c1c(Cl)ccc(F)c1Cl [crizotinib]
Outline: as §1

[3] = compound: C[C@@H]1COCCN1C2=NC(=NC(=C2)C3(CC3)S(=O)(=O)C)C4=C5C=CNC5=CC=C4
Outline: as §1

[4] = compound: C[C@H](C1=CC=C(C=C1)C(=O)NC2=C3C=CNC3=NC=C2)N
Outline: as §1

[5] = compound: C[C@H](Nc1ncnc2nc[nH]c12)c1cc2cccc(Cl)c2c(=O)n1-c1ccccc1 [duvelisib]
Outline: as §1

[6] = compound: Cc1cc(Nc2cc(CN3CCOCC3)c3nc(C)c(Cc4ccc(Cl)cc4F)n3n2)n[nH]1 [gandotinib]
Outline: as §1

[7] = compound: Cc1cc(Nc2cc(N3CCN(C)CC3)nc(Sc3ccc(NC(=O)C4CC4)cc3)n2)n[nH]1 [tozasertib]
Outline: as §1

[8] = compound: Cc1cc(SCc2sc(-c3ccc(C(F)(F)F)cc3)nc2C)ccc1OCC(=O)O
Outline: as §1

[9] = compound: Cc1ccc(-n2nc(C(C)(C)C)cc2NC(=O)Nc2ccc(OCCN3CCOCC3)c3ccccc23)cc1 [doramapimod]
Outline: as §1

[10] = compound: Cc1ccc(C(=O)N(CCCN)[C@@H](c2nc3cc(Cl)ccc3c(=O)n2Cc2ccccc2)C(C)C)cc1 [ispinesib]
Outline: as §1

Sequence of UniProt Q13501 (Q13501 whole entry, looked up): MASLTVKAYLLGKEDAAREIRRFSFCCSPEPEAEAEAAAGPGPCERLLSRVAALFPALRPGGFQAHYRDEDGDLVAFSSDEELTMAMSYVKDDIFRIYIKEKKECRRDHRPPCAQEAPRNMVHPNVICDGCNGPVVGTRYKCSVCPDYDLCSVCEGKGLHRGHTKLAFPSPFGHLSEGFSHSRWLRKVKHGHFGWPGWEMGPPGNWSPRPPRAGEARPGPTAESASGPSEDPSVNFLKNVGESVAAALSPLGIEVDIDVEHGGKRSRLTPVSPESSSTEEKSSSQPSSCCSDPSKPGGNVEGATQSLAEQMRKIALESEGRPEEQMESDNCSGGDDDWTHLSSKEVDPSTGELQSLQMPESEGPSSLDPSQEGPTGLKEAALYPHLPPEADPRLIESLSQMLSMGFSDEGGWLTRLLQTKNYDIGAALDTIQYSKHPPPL
Sequence of UniProt Q9UKI8 (Q9UKI8 whole entry, looked up): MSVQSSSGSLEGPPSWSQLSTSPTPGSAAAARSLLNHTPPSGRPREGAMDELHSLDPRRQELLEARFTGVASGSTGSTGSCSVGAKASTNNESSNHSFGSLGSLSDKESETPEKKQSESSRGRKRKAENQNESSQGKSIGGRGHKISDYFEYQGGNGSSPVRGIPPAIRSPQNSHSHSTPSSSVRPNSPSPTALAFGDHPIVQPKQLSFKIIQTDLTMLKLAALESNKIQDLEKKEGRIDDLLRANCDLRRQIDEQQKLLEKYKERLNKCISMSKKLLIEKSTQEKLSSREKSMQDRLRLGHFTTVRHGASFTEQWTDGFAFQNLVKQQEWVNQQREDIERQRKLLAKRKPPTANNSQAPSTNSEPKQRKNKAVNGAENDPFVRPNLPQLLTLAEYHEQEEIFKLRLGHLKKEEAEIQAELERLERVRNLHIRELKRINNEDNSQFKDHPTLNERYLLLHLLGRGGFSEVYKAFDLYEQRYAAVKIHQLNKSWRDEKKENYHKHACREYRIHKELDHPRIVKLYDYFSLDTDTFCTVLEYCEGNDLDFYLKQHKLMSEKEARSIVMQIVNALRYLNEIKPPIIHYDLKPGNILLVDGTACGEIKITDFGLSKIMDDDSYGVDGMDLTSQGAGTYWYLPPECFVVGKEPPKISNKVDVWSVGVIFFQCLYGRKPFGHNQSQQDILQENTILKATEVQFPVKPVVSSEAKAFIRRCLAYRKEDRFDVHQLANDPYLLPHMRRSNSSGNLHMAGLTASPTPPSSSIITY
Sequence of UniProt Q9UH99 (Q9UH99 whole entry, looked up): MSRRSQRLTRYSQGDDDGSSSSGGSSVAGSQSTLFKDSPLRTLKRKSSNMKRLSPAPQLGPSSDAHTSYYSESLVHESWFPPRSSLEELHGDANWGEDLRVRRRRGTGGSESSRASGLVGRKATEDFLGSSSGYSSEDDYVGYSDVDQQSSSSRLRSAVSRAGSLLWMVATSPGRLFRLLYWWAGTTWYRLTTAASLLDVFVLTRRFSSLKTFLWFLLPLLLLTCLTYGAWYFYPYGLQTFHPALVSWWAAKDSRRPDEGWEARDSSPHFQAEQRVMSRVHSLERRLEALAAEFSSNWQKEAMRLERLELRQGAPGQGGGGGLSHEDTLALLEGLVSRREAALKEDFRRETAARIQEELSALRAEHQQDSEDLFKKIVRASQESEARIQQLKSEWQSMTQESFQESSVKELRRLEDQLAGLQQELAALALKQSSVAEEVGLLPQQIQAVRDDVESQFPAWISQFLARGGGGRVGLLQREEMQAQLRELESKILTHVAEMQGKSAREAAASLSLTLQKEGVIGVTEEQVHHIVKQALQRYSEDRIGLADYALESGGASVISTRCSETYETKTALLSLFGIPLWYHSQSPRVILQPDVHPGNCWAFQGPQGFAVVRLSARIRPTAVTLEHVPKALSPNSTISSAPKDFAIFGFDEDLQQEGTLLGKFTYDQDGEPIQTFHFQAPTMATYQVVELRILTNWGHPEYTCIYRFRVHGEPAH
Sequence of UniProt Q9P016 (Q9P016 whole entry, looked up): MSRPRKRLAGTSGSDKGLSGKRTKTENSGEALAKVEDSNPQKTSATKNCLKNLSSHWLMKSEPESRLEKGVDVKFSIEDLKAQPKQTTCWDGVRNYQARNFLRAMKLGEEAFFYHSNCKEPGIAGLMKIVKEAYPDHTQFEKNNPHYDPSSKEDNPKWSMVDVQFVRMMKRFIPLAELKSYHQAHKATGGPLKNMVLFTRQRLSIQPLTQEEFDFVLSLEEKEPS
Sequence of UniProt Q9Y5X3 (Q9Y5X3 whole entry, looked up): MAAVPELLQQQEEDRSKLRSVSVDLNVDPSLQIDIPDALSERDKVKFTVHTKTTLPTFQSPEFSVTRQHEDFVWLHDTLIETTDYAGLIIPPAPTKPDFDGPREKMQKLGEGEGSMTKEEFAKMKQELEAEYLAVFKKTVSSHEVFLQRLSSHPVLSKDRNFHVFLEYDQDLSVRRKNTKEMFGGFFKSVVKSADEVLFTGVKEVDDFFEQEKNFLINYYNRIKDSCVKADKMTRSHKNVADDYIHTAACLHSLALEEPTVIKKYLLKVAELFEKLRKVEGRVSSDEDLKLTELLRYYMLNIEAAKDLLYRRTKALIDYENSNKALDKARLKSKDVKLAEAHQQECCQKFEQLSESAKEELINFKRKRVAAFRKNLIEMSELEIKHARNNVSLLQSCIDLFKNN
Sequence of UniProt Q96BW9 (Q96BW9 whole entry, looked up): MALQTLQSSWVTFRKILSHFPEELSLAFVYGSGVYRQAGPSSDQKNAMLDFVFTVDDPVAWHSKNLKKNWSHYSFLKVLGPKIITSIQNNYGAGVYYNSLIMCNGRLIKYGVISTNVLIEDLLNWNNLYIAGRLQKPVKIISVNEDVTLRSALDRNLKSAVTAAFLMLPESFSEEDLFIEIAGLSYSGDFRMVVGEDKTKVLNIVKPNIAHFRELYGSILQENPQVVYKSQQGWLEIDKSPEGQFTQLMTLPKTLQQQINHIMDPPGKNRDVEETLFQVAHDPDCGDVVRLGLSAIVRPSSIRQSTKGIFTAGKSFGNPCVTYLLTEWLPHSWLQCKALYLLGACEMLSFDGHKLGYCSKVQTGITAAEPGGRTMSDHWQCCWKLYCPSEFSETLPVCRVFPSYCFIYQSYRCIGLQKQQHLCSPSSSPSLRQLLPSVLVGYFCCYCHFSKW
Sequence of UniProt Q8IY18 (Q8IY18 whole entry, looked up): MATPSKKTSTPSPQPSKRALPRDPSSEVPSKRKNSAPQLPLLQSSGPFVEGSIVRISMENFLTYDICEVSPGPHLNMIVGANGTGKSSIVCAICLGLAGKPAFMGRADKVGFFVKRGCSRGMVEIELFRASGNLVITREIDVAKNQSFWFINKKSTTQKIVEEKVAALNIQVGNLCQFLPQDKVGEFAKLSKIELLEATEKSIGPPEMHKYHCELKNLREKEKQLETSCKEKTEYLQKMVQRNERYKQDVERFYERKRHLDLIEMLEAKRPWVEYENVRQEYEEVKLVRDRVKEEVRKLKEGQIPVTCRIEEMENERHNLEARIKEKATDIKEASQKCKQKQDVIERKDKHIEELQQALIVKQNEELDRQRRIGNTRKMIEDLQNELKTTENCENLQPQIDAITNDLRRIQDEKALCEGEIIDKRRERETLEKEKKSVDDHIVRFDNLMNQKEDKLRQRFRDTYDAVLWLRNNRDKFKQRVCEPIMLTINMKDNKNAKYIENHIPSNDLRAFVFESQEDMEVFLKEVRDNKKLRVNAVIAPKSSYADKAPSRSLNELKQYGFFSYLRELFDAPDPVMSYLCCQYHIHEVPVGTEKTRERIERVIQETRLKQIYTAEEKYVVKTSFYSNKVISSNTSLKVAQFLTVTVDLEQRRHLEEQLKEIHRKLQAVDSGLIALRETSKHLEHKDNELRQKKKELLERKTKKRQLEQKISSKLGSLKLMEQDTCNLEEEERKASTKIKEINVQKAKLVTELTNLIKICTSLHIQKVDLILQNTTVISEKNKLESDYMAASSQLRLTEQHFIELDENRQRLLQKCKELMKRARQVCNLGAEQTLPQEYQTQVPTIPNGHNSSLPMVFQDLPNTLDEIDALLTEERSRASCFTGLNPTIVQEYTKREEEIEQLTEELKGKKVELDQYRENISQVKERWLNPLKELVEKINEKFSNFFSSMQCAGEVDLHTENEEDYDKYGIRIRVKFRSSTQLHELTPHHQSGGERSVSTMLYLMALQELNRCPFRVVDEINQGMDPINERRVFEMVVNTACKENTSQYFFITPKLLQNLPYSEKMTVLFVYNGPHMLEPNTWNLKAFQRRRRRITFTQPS
Sequence of UniProt Q15582 (Q15582 whole entry, looked up): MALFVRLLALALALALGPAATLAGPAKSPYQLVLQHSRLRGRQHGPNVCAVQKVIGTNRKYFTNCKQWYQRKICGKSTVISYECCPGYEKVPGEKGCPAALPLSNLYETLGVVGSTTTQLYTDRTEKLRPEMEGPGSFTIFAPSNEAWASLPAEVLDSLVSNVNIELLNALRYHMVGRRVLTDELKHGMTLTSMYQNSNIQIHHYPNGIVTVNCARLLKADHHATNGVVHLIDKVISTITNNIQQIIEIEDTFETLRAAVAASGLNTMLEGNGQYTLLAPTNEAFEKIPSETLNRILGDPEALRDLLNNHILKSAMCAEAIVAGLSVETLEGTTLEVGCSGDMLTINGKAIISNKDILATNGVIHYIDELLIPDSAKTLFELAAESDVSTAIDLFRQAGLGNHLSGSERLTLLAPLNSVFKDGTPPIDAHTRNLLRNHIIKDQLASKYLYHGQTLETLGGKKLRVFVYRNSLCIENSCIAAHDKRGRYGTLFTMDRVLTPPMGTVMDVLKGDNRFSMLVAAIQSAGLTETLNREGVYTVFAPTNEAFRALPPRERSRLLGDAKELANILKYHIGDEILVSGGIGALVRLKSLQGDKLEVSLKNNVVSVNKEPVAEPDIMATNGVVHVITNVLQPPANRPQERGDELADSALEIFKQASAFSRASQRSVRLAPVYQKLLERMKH
Sequence of UniProt P04183 (P04183 whole entry, looked up): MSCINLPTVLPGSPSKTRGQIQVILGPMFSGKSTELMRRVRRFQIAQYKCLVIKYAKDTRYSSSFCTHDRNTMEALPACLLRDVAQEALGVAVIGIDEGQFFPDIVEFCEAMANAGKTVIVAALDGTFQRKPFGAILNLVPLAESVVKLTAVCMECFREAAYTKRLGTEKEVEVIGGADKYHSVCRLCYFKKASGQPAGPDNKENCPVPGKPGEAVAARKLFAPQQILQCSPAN

| Target | log2 fold change [1] | log2 fold change [2] | log2 fold change [3] | log2 fold change [4] | log2 fold change [5] | log2 fold change [6] | log2 fold change [7] | log2 fold change [8] | log2 fold change [9] | log2 fold change [10] |
| --- | --- | --- | --- | --- | --- | --- | --- | --- | --- | --- |
| STK25 (UniProt O00506) | 0.04 | -0.2 | -0.011 | -0.026 | 0.051 | -0.074 | -0.027 | -0.001 | 0.019 | -0.071 |
| SP100 isoform 4 (UniProt P23497) | -0.002 | 0.062 | 0.071 | -0.1 | 0.074 | -0.008 | 0.033 | -0.016 | -0.046 | 0.062 |
| SLC6A6 (UniProt P31641) | 0.021 | 0.04 | -0.026 | -0.021 | 0.06 | -0.049 | -0.091 | -0.042 | -0.063 | -0.028 |
| SUN2 (UniProt Q9UH99) | -0.001 | -0.094 | 0.063 | 0.044 | -0.008 | 0.004 | -0.008 | 0.05 | 0.077 | -0.104 |
| SMC5 (UniProt Q8IY18) | 0.03 | 0.161 | 0.081 | 0.036 | 0.046 | 0.028 | 0.017 | 0.017 | 0.015 | 0.092 |
| SREK1 isoform 2 (UniProt Q8WXA9) | 0.317 | -0.05 | -0.005 | -0.345 | 0.026 | 0.014 | 0.003 | 0.105 | -0.027 | 0.059 |
| SQSTM1 (UniProt Q13501) | 0.1 | -0.149 | -0.059 | 0.042 | 0 | 0.168 | 0.044 | -0.027 | 0.008 | -0.019 |
| TBC1D23 (UniProt Q9NUY8) | -0.026 | -0.019 | 0.022 | 0 | 0.002 | -0.205 | -0.042 | 0.028 | -0.027 | -0.48 (active) |
| STARD9 (UniProt Q9P2P6) | 0.144 | 0.141 | 0.012 | 0.049 | -0.06 | 0.04 | 0.013 | 0.028 | 0.074 | -0.146 |
| TIMM44 (UniProt O43615) | -0.028 | -0.207 | 0.056 | -0.015 | 0.085 | -0.258 | -0.038 | 0.091 | -0.035 | -0.128 |
| TAMM41 isoform 3 (UniProt Q96BW9) | 0.064 | -0.232 (active) | 0.073 | -0.016 | 0.032 | -0.04 | -0.036 | 0.05 | -0.048 | -0.249 (active) |
| STK26 (UniProt Q9P289) | -0.019 | -0.308 (active) | 0.123 | 0.049 | -0.01 | -0.061 | -0.11 | -0.01 | -0.034 | -0.146 |
| SLC7A6 (UniProt Q92536) | -0.011 | 0.065 | -0.173 | -0.149 | 0.116 | -0.114 | -0.006 | -0.041 | 0.001 | 0.17 |
| TLK1 (UniProt Q9UKI8) | -0.058 | -0.008 | 0.101 | -0.028 | 0.019 | 0.145 | -0.004 | 0.028 | -0.023 | 0.026 |
| SPINDOC (UniProt Q9BUA3) | 0.09 | 0.104 | -0.059 | -0.074 | -0.296 | -0.001 | 0.14 | 0.053 | 0.097 | -0.008 |
| TGFBR1 isoform 2 (UniProt P36897) | 0.254 (active) | 0.133 | -0.031 | 0.024 | -0.019 | 0.101 | 0.026 | 0.014 | -0.005 | -0.156 |
| SRP72 (UniProt O76094) | 0.021 | -0.121 | -0.017 | 0.167 | -0.004 | -0.08 | 0.068 | 0.154 | 0.051 | -0.185 |
| SNX5 (UniProt Q9Y5X3) | -0.075 | -0.32 (active) | 0.022 | -0.014 | -0.145 | -0.138 | -0.071 | 0.036 | -0.019 | -0.236 |
| SLC7A6OS (UniProt Q96CW6) | 0.047 | -0.04 | 0.004 | -0.133 | 0.047 | -0.081 | 0.028 | -0.049 | 0.214 | 0.077 |
| SRSF2 (UniProt Q01130) | 0.005 | 0.023 | -0.107 | 0.006 | 0.013 | 0.092 | -0.037 | -0.006 | -0.033 | -0.036 |
| THYN1 (UniProt Q9P016) | -0.015 | 0.061 | 0.001 | 0.011 | 0.071 | 0.021 | -0.024 | 0.087 | -0.036 | -0.002 |
| TK1 (UniProt P04183) | -0.046 | 0.011 | -0.008 | -0.097 | 0.004 | -0.055 | -0.032 | -0.03 | -0.013 | 0.017 |
| SMAD9 (UniProt O15198) | 0.016 | 0.019 | 0.068 | 0.037 | 0.014 | -0.197 | -0.069 | 0.074 | -0.013 | -0.169 |
| SPTBN1 (UniProt Q01082) | 0.018 | 0.042 | 0.008 | 0.039 | 0.016 | -0.039 | 0.046 | 0.094 | 0.021 | 0.03 |
| SPR (UniProt P35270) | -0.006 | 0.125 | 0.058 | -0.059 | 0.109 | 0.288 | 0.154 | -0.025 | -0.05 | -0.103 |
| TFR2 (UniProt Q9UP52) | 0.068 | -0.182 | -0.001 | -0.016 | 0.032 | 0.03 | -0.023 | -0.038 | -0.019 | -0.097 |
| STK38L (UniProt Q9Y2H1) | 0.028 | 0.065 | 0.069 | -0.055 | -0.04 | -0.105 | 0.003 | 0.116 | -0.022 | -0.093 |
| TGFBI (UniProt Q15582) | -0.021 | -0.047 | 0.215 | 0.181 | 0.067 | -0.451 | 0.031 | 0.043 | -0.182 | -0.159 |
| THRAP3 (UniProt Q9Y2W1) | 0.014 | 0.04 | 0.019 | -0.111 | 0.044 | -0.003 | -0.078 | -0.071 | 0.133 | -0.043 |
| SLC25A39 (UniProt Q9BZJ4) | -0.029 | -0.025 | 0.14 | -0.165 | 0.044 | 0.075 | 0.269 | -0.08 | -0.079 | -0.523 |
